27 compounds from PubChem BioAssay (NCATS) can be followed below.

Test [1] concerns the target Calcium and integrin-binding protein 1 (Homo sapiens) (UniProt Q99828). Nature of the test: Primary qHTS for Identification of Calcium Integrin Binding Protein 1 (CIB1) Competitor (AID 1508620). Also: top concentration of the series differs between compounds. In a few lines: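 Fluorescence polarization competition: GST-tagged CIB1 (1 uM final) preincubated with compound 15 min at room temperature, then FITC-labelled alphaIIb peptide (100 nM final) added. After 15 min at room temperature, polarization read at Ex 480/Em 540.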

Test [2] in a line: Primary qHTS for inhibitors of nuclear receptor binding SET domain protein 2 (NSD2) in an isogenic RCH-ACV NSD2 p.E1099K mutant (9B) (AID 1645876). Also: nearly all actives have a fitted effect of over 70% in size. Also: potency is read from the fitted curve at half-maximal effect. A general note: qHTS replaces the single test concentration by a dilution series.

Molecules are shown by their SMILES. Inconclusive results are not listed. Entries that show only a call come without a potency. Unmarked numbers belong to inactive results. Active and inactive are the calls of the source. Calls follow the shape of the dose curve; as a rule, active = well fitted inhibition curve with a large enough effect; inconclusive = small, poorly fitted or top-dose-only effect; inactive = flat fitted curve, though single readings scatter.

Sequence of Calcium and integrin-binding protein 1 (Homo sapiens) (Q99828 whole entry, looked up): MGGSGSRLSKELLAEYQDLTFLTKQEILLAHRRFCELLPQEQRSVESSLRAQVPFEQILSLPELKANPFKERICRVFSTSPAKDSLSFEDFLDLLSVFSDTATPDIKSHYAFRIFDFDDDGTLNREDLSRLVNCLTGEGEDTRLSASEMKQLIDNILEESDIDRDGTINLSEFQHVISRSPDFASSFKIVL

Regarding `C/C=C1\[C@H](O[C@@H]2O[C@H](CO)[C@@H](O)[C@H](O)[C@H]2O)OC=C(C(=O)OC)[C@H]1CC(=O)OC[C@H]1O[C@@H](OCCc2ccc(O)cc2)[C@H](O)[C@@H](O)[C@@H]1O`, the Potency entry in test [1] and in test [2] was “inactive” throughout.

With `O=C1NC(Cc2ccccc2)C(=O)N2CCCC12` (centres undefined), the Potency result in test [1] and in test [2] was “inactive” in each case.

Regarding `CC(=O)c1c(O)cc(O[C@@H]2O[C@H](CO)[C@@H](O)[C@H](O)[C@H]2O)cc1O`, the Potency result in test [1] and in test [2] was “inactive” in each case.

In the case of `O=C(O)Cc1cn(C2OCC(O)C(O)C2O[C@@H]2O[C@H](CO)[C@@H](O)[C@H](O)[C@H]2O)c2ccccc12` (some centres undefined), the Potency entry in test [1] and in test [2] was “inactive” each time.

In the case of `CC1CCC2(C=O)C(CO)=CCCC2C1(C)CC(=O)O` (centres undefined), the Potency entry in test [1] and in test [2] was “inactive” each time.

On to `CC1(C)CC[C@]2(C(=O)O[C@@H]3O[C@H](CO)[C@@H](O)[C@H](O)[C@H]3O)CC[C@]3(C)C(=CCC4[C@@]5(C)C[C@@H](O)[C@H](O)C(C)(C)C5CC[C@]43C)C2[C@@H]1O` (some centres undefined), for which the Potency result in test [1] and in test [2] was “inactive” each time.

For the compound `CC(O)/C=C/C1(O)C2(C)COC1(C)CC(O)C2` (centres undefined), the Potency entry in test [1] and in test [2] was “inactive” each time.

For the compound `COC(=O)c1ccc(OC(CO)C(O)c2ccc(O)c(OC)c2)c(OC)c1` (centres undefined), the Potency entry in test [1] and in test [2] was “inactive” in each case.

Turning to `Cc1cnc(NC(=O)Nc2cc(Br)c(C)cc2OCC2CNCCO2)cn1` (centres undefined), in test [1], the Potency entry was “inactive”. Also, the Potency in test [2] was 0.649 µM (active).

As for `CC/C=C\CCO[C@@H]1O[C@H](CO[C@@H]2OC[C@H](O)[C@H](O)[C@H]2O)[C@@H](O)[C@H](O)[C@H]1O`, the Potency entry in test [1] and in test [2] was “inactive” each time.

With `C=CC(C)(CC/C=C(\C)C(=O)OC)OC1OC(COC(=O)CC(C)(O)CC(=O)O)C(OC2OC(CO)C(O)C(O)C2O)C(O)C1O` (centres undefined), the Potency entry in test [1] and in test [2] was “inactive” each time.

In the case of `C/C(=C\CCC(C)CCO)C(=O)O[C@@H]1[C@@H](O)[C@H](OC2OC=C(C(=O)O)C3CCC(C)(O)C23)O[C@H](CO)[C@H]1O` (some centres undefined), the Potency entry in test [1] and in test [2] was “inactive” in each case.

Take `CCCC(=O)NCCc1csc(-c2ccc(Cl)cc2)n1`: in test [1], the Potency entry was “inactive”. Moreover, the Potency in test [2] is 12.9 µM (active).

For the compound `CC(C)O[C@@H]1O[C@H](CO)[C@@H](O)[C@H](O)[C@H]1O`, the Potency result in test [1] and in test [2] was “inactive” in each case.

Regarding `CC1=C2C[C@H]3O[C@@]3(C)CCC3O[C@@]3(C)C[C@@]2(O)OC1=O` (some centres undefined), the Potency result in test [1] and in test [2] was “inactive” each time.

Take `CC1C(=O)OCC2=CCN3CCC(OC(=O)C(C)(O)C1(C)O)C23` (centres undefined): the Potency result in test [1] and in test [2] was “inactive” in each case.

As for `CC1=C(C)C(=O)OC(C(C)C2CCC3C4CC=C5CC(OC6OC(COC7OC(CO)C(O)C(O)C7O)C(O)C(O)C6O)CC(O)C5(C)C4CCC23C)C1` (centres undefined), the Potency result in test [1] and in test [2] was “inactive” in each case.

Turning to `CC(=O)N[C@H]1[C@H](O[C@H]2CC[C@@]3(C)C(CC[C@]4(C)C3CC=C3C5CC(C)(C)CC[C@]5(C(=O)O)[C@H](O)C[C@]34C)C2(C)C)O[C@H](CO[C@@H]2OC[C@H](O)[C@H](O)[C@H]2O[C@@H]2OC[C@@H](O)[C@H](O)[C@H]2O)[C@@H](O)[C@@H]1O` (some centres undefined), in test [1], the Potency result is “inactive”. The activity change, negative = viability loss in test [2] is -10% [at 9.23 µM].

As to `O=C(OC[C@H]1O[C@H](O[C@]2(CO)O[C@H](CO)[C@@H](O)[C@@H]2O)[C@H](O)[C@@H](O)[C@@H]1O)c1ccccc1`, the Potency result in test [1] and in test [2] was “inactive” in each case.

In the case of `COc1cc(O)cc(C)c1C(=O)OC1C(CO)OC(OC2C(O)C(O)C(O)C(O)C2O)C(O)C1O` (centres undefined), the Potency entry in test [1] and in test [2] was “inactive” in each case.

Take `CC1(C)CC[C@]2(C(=O)O)CC[C@]3(C)C(=CCC4[C@@]5(C)CC[C@H](O[C@@H]6O[C@H](CO)[C@@H](O)[C@H](O)[C@H]6O[C@@H]6O[C@H](CO)[C@@H](O)[C@H](O)[C@H]6O)[C@@](C)(CO)C5CC[C@]43C)[C@@H]2C1` (some centres undefined): the Potency result in test [1] and in test [2] was “inactive” in each case.

Regarding `CC(=O)c1ccc(O[C@@H]2O[C@H](CO)[C@@H](O)[C@H](O)[C@H]2O)cc1`, the Potency entry in test [1] and in test [2] was “inactive” in each case.

In the case of `CC[C@]12C=CCN3CC[C@@]4(c5cc([C@@]6(C(=O)OC)C[C@H]7C[C@@H](C(C)(F)F)CN(Cc8c6[nH]c6ccccc86)C7)c(OC)cc5N(C)[C@H]4[C@@](O)(C(=O)OC)[C@@H]1OC(C)=O)[C@@H]32`, the Potency result in test [1] is “inactive”. Also, the Potency in test [2] was 0.139 µM (active).

As to `Cn1cncc1C(N)(c1ccc(Cl)cc1)c1ccc2c(c1)c(-c1cccc(Cl)c1)cc(=O)n2C` (centres undefined), the Potency result in test [1] is “inactive”. For the same compound, the Potency in test [2] was 4.17 µM (active).

Consider `CC1(C)CC[C@]2(C(=O)O)CC[C@]3(C)C(=CCC4[C@@]5(C)C[C@@H](O)[C@H](O)C(C)(C)C5CC[C@]43C)C2C1` (some centres undefined), for which the Potency entry in test [1] and in test [2] was “inactive” each time.

Turning to `NC1CCCCN(c2c(F)cc3c(=O)c(C(=O)O)cn(C4CC4)c3c2Cl)C1` (centres undefined), the Potency entry in test [1] and in test [2] was “inactive” throughout.

Consider `COc1ccc(-c2c(-c3cc(C(=O)O)ccn3)ncn2C)cc1`, for which the Potency entry in test [1] and in test [2] was “inactive” each time.
